The text below walks through data of PubChem BioAssay (Tox21).

Activity calls are given as the source filed them. Calls follow the shape of the dose curve; as a rule, active = well fitted curve in the direction sought with a large enough effect in the repeat runs; inconclusive = weak or mixed curves; inactive = flat fitted curve, though single readings scatter.
% is scaled to controls: 0 for no effect and ±100 for the full control effect.

This assay is described as follows: qHTS assay to test for compound auto fluorescence at 590 nm (red) in HepG2 cell free culture (AID 720684). The following applies: cell-free medium autofluorescence, red 540/590 nm; series mostly up to 91.3 µM. An excerpt: U.S. Tox21 Program National Center for Advancing Translational Sciences [NCATS] NIH Chemical Genomics Center [NCGC] U.S. Environmental Protection Agency [EPA] National Institutes of Environmental Health Sciences [NIEHS] National Toxicology Program [NTP] U.S. Food and Drug Administration [FDA] Tox21 Assay Overview: Compound auto fluorescence often interferes with screening of the compound library against various biological targets and signaling pathways. Some of these compounds may have fluorophoric properties. Such properties may interfere with the assay outputs resulting in false positives and/or negatives. To decrease such complications and ensure the compound activities are relevant in terms of biological response, the Tox21 10K compound library was screened for auto fluorescence. From the fluorophores used as reporter signals in our screening assays, the auto fluorescence equivalencies of compounds against three fluorophores have been evaluated: Triamterene, Fluorescein and Rose Bengal sodium for blue, green and red fluorescence, respectively. The fluorescence intensities were measured using Excitation/Emission wavelengths at 405/460nm, 485/535nm and 540/590nm for blue, green and red labels, respectively. This assay includes the red fluorescence data.
Tox21 Assay Protocol Summary: 5 uL of culture medium (MEM containing 10% FBS) per well was dispensed into black wall/clear bottom 1536-well plates using a Multidrop Combi Dispenser (ThermoFisher Scientific, Waltham, MA). After 23 nL compound or DMSO vehicle was transferred into assay plate by a pintool work station (Kalypsys, San Diego, CA), fluorescence intensities in the assay plates were measured by an Envision (PerkinElmer, Shelton, CT) plate reader using three labels for measuring blue, green and red fluorescence at […] 460, 535 and 590nm respectively.
Turning to `COc1ccc(C(=O)c2cccc(O)c2)c(OC)c1`, the call was inactive. Still for that read-out and setting: for `CCCCCCOC(=O)C(C)C` the value was “inactive”; for `CC(CCO)CCc1ccccc1` (stereo not given), “inactive”; for `CCc1c2c(nc3ccc(OC(=O)N4CCC(N5CCCCC5)CC4)cc13)-c1cc3c(c(=O)n1C2)COC(=O)[C@]3(O)CC`, “inactive”. On to `CC(C)(O)c1ccccc1CC[C@@H](SCC1(CC(=O)O)CC1)c1cccc(/C=C/c2ccc3ccc(Cl)cc3n2)c1`, for which the outcome was inactive. Same read-out and setting: for `Cc1ccc(S(=O)(=O)NC2CCCCC2)cc1` the value was “inactive”; for `O=C1OCCN1/N=C/c1ccc([N+](=O)[O-])o1`, “inactive”; for `Cc1ccccc1N1C(=O)c2cc(S(N)(=O)=O)c(Cl)cc2NC1C` (stereo not given), “inactive”. On to `CC(C)CCCCCOC(=O)CCCCC(=O)OCCCCCC(C)C`, for which the compound was classed as inactive.

Regarding `C(=C\c1ccccc1)/CN1CCN(C(c2ccccc2)c2ccccc2)CC1`, the fluorescence, % of Rose Bengal was -0.312% [at 18.6 µM] (inactive).

Regarding `CC(C)CCCC(=O)O`, the compound was called inactive. For `CC1(C)C(=O)N(Br)C(=O)N1Cl`, the compound was called inactive. Still for that read-out and setting: for `O=C(CCC1CCN(Cc2ccccc2)CC1)c1ccc2c(c1)NCCCC2` the value was “inactive”; for `CCn1nc(C)c2c1C(=O)NCC(c1ccc(O)cc1)=N2`, “inactive”; for `CCOC(=O)c1ccccc1OC`, “inactive”. On the same count and under the same terms, under `Cc1cc(O)c2c(O)c3c(O)cccc3cc2c1` stands “inactive”; under `Nc1nc(Cl)nc2c1ncn2[C@@H]1O[C@H](CO)[C@@H](O)[C@@H]1F`, “inactive”; under `Cc1c(C(=O)NN2CCCCC2)nn(-c2ccc(Cl)cc2Cl)c1-c1ccc(Cl)cc1`, “inactive”. On the same count and under the same terms, under `O=C(O)c1cccc(O)c1` stands “inactive”; under `CO/N=C1\CN(c2nc3c(cc2F)c(=O)c(C(=O)O)cn3C2CC2)CC1CN` (stereo not given), “inactive”.

Regarding `CCCCCCCCCCCC[N+](C)(C)CCCS(=O)(=O)[O-]`, the compound was classed as inactive. As to `N#C/C(=C1/SC[C@@H](c2ccc(Cl)cc2Cl)S1)n1ccnc1`, the call was inactive.

As to `CN(C(=O)C(Cl)Cl)c1ccc(OC(=O)c2ccco2)cc1`, the result was inactive.

On to `CC1CC(O)CC(C)(C)C1` (stereo not given), for which the outcome was inactive. The same measure, in the same setting: under `CCCCCCCCCOC(C)=O` stands “inactive”; under `CCCCCCCCCCOS(=O)(=O)O`, “inactive”; under `Nc1ccc(Cl)cc1[N+](=O)[O-]`, “inactive”. Take `Cc1ccnc2ccccc12`: the result was inactive. On the same count and under the same terms, under `C[C@@H]1C[C@H]2[C@@H]3CCC4=CC(=O)C=C[C@]4(C)[C@@]3(F)[C@@H](O)C[C@]2(C)[C@@]1(O)C(=O)CO` stands “inactive”. Still for that read-out and setting: under `CC1(C)O[C@@H]2C[C@H]3[C@@H]4CCC5=CC(=O)C=C[C@]5(C)[C@H]4[C@@H](O)C[C@]3(C)[C@]2(C(=O)CO)O1` stands “inactive”; under `CC(=O)Nc1ccccc1C`, “inactive”; under `CNC(=S)NC`, “inactive”. For `C=CC(=O)NCOCC(C)C`, the compound was classed as inactive. On the same count and under the same terms, for `CC(C)(C)C(=O)O` the value was “inactive”; for `CC1(C)C2=CCCC(C)(C)[C@]23CC[C@H]1C3`, “inactive”. Regarding `O=C(O)Cc1ccc(-c2ccccc2)cc1`, the fluorescence, % of Rose Bengal is -0.0701% [at 18.6 µM] (inactive).

For the compound `CCCCCCCCCCCC[N+](C)(C)CC(=O)[O-]`, the call was inactive.

Regarding `CCCCCCCCCCCCCCCCBr`, the fluorescence, % of Rose Bengal is 0.119% [at 18.6 µM] (inactive). Turning to `CCCOC(=O)c1ccc(N)cc1`, the result was inactive. Same read-out and setting: for `COCCOC(=O)C1=C(C)NC(C)=C(C(=O)OC/C=C/c2ccccc2)C1c1cccc([N+](=O)[O-])c1` (stereo not given) the value was “inactive”.
